Bioassay records as filed in PubChem.
Hits are enriched below; roughly 1.6% of the tested compounds scored in any of these assays.
KCNQ2 inh = blocks the rat KCNQ2 potassium channel | O88943 | CHO-K1 KCNQ2, FluxOR thallium flux, 20 min; active compounds read low | 1.1% of 310,000 active | AID 2156 | B-score at 10 µM;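 active = fluorescence ratio B-score at most minus 3 library SDs, with starting brightness B-score within 2 library SDs, cut at about -5.5 in these data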
Target sequence (O88943 whole entry, looked up): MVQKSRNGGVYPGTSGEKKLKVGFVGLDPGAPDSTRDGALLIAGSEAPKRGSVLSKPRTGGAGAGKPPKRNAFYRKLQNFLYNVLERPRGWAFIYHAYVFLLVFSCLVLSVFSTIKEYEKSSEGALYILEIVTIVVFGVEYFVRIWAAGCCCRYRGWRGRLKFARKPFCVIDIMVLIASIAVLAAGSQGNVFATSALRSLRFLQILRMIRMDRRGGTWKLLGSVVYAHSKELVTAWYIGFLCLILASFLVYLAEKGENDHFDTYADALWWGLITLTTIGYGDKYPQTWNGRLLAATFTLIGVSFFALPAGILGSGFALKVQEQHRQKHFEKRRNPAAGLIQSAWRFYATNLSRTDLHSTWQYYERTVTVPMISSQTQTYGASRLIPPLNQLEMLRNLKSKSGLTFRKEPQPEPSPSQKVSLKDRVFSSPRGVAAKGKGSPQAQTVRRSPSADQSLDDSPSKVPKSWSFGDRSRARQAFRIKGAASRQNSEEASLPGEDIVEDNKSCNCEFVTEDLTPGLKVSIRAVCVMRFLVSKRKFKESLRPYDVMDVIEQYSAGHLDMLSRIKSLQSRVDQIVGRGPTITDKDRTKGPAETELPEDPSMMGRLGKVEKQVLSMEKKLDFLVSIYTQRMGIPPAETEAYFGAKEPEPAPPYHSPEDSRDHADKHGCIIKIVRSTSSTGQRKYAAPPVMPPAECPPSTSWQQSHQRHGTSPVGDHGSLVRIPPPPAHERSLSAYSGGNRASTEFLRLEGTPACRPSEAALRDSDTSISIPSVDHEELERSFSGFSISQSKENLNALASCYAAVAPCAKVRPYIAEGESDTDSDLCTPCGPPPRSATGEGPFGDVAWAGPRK
KCNQ2 enhance = KCNQ2 (rat) channel potentiation | CHO-K1 KCNQ2, FluxOR thallium flux fluorescence; active compounds read high | B-score at 10 µM | 0.54% of 310,000 active | AID 2239 | O88943;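 active = fluorescence ratio B-score at least 3 SD of library B-scores, with initial fluorescence B-score within 3 of them, cut at about 5.3 in these data; same plate scores as AID 2156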;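 note: B-score of peak minus minimum over baseline fluorescence ratio after K+ and Tl+ stimulus; positive B-score means potentiation of KCNQ2 with more thallium influx and brighter signal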
Kir21 confirm = confirmation of mouse Kir2.1 potassium channel inhibitors; 41% of 2,300 active; Kir2.1-expressing cells, FluxOR thallium flux fluorescence; active compounds read low; Tl flux remaining, % of negative control (active compounds read low), % at 10 µM; shares compounds with KCNQ2 enhance;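 active = Primary-screen hit whose thallium flux fell at least 3 control SD below untreated wells in both duplicates, with normal baseline fluorescence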
HEK293 ctr = parental HEK293 activity in Kir2.1 inhibitor counter-screen | shares compounds with KCNQ2 enhance | parental HEK293 cells, FluxOR thallium flux fluorescence; 0% = unstimulated blank wells | FluxOR signal as % of negative control (100 = no effect), % at 10 µM | 19% of 2,300 active;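 active = dye signal at least 3 control SD above or below untreated wells in both duplicates, raw fluorescence within 3, either direction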;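 note: percent is based on the flux ratio of peak minus minimum fluorescence over baseline F0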
CHO-K1 ctr = counter-screen for KCNQ2 potentiators: effect in parental CHO-K1 cells; activity increase over 3SD of controls, % at 10 µM; 43% of 1,200 active; FluxOR thallium flux fluorescence; zero = vehicle mean+3SD, 100% = vehicle-minus-blank window; shares compounds with KCNQ2 enhance; AID 2282;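 active = signal rise of at least 3 SD above the untreated control mean, in both duplicate wells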;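 note: counter screen of KCNQ2 potentiator hits so any rise reflects channel-independent effects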
KCNQ1 pot spec = tests whether KCNQ2 potentiators also act on human KCNQ1; shares compounds with KCNQ2 enhance; CHO KCNQ1 stable, FluxOR thallium flux fluorescence; beyond 3SD, as % of vehicle-control signal; activation over 3SD threshold, % at 10 µM; 28% of 1,200 active; AID 2283;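 active = fluorescence ratio rise of at least 3 SD of vehicle wells above their mean, in both replicate wells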
KCNQ2 pot conf = rat KCNQ2 channel potentiator confirmation; AID 2287; potentiation, less the hit threshold, % at 10 µM; shares compounds with KCNQ2 enhance; 68% of 1,200 active; CHO-KCNQ2 cells, FluxOR thallium flux fluorescence;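 active = fluorescence ratio rising 3 SD or more over the vehicle control mean in both replicates, plus primary screen hit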;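 note: peak minus minimum thallium fluorescence divided by baseline after K/Tl stimulus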
Kir2-1 sel = mouse Kir2.1 off-target activity of KCNQ2 potentiators; HEK293 Kir2.1, FluxOR thallium flux fluorescence; shares compounds with KCNQ2 enhance; AID 2345; activity over 3SD threshold, % at 10 µM; 2% of 1,200 active;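 active = fluorescence ratio rise of at least 3 SD above the vehicle-control mean, seen in both replicates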
KCNQ2 W236L pot = KCNQ2 potentiators acting on retigabine-insensitive rat KCNQ2 W236L mutant; shares compounds with KCNQ2 enhance; CHO KCNQ2-W236L, automated patch clamp current; current increase over 3SD of negative controls (%), active compounds read high, % at 25 µM; 10% of 940 active; AID 2558;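 active = current increase at least 3 SD of the untreated controls above them in both duplicate recordings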
Hits are given with their value; n = inactive; x = no result shown.

SMILES | KCNQ2 inh | KCNQ2 enhance | Kir21 confirm | HEK293 ctr | others
CCCCc1ccc(-c2ccc(Br)cc2O)nc1 | n | 6 | n | n | CHO-K1 ctr=n;KCNQ1 pot spec=59;KCNQ2 pot conf=n;Kir2-1 sel=n
COc1ccc(CCNC(=O)C2CC2)cc1OC | n | x | x | x
COc1ccc(CN(C)CC2CCCN(CCc3ccc(F)cc3)C2)c(OC)c1OC (stereo not drawn) | n | x | x | x
C(=N\Nc1nc2ccccc2s1)/c1ccccn1 | n | 11 | n | n | CHO-K1 ctr=n;KCNQ1 pot spec=n;KCNQ2 pot conf=44;Kir2-1 sel=n;KCNQ2 W236L pot=n
Cc1ccccc1C(=O)N1CCN(C(c2ccccc2)c2ccccc2)CC1 | n | x | x | x
CN1C(=O)Cc2cc(S(=O)(=O)Nc3ccc(N4CCOCC4)cc3)ccc21 | n | n | x | x
COc1ccc(-c2cc(-c3ccc(C)cc3)n[nH]2)c(O)c1 | n | 7 | n | n | CHO-K1 ctr=16;KCNQ1 pot spec=n;KCNQ2 pot conf=n;Kir2-1 sel=n
O=C(Nc1ccccc1)NC1CCCCC1 | n | n | x | x
CN(C)C(=O)CSc1n[nH]c(=O)n1CCc1ccccc1 | n | n | x | x
O=C(COC(=O)c1cc([N+](=O)[O-])ccc1N1CCOCC1)Nc1cccc(F)c1 | n | n | x | x
CCCCOc1ccc(CSC(=N)N)cc1Cl | n | x | 28% | n
COc1ccc(/C=C2\SC(=N)N(c3nccs3)C2=O)cc1OC | n | n | x | x
CN(CC(=O)Nc1c(Cl)cccc1Cl)C(=O)CNC(=O)c1ccc2ccccc2c1 | n | x | x | x
CCN(CC)CCCC(C)NC(=O)c1ccc(C(F)(F)F)cc1 (stereo not drawn) | n | n | x | x
O=c1c2ccccc2nc2ccc(NCc3ccco3)nn12 | n | n | x | x
O=C(N/C(=C/c1cccc([N+](=O)[O-])c1)C(=O)N1CCOCC1)c1ccccc1Br | n | x | x | x
Cc1cc(NS(=O)(=O)c2ccccc2)c(C)c(Cl)c1O | n | x | 69.0% | n
CC(C)COCc1ccc(O)c2ncccc12 | n | 7.7 | n | n | CHO-K1 ctr=n;KCNQ1 pot spec=11;KCNQ2 pot conf=51;Kir2-1 sel=n;KCNQ2 W236L pot=n
COc1ccccc1N1CCN(C(=O)CSc2nc(C)c(Cc3ccccc3)c(=O)[nH]2)CC1 | n | 9.2 | n | n | CHO-K1 ctr=n;KCNQ1 pot spec=n;KCNQ2 pot conf=29;Kir2-1 sel=n;KCNQ2 W236L pot=n
CCOC(=O)CNC(=O)c1ccc(Br)s1 | n | x | x | x
CN(C)CC/C=C1/c2cc(F)ccc2Sc2ccc(Cl)cc21 | n | x | 25.0% | n
O=C(NCc1ccc2c(c1)OCO2)c1nc(S(=O)(=O)Cc2ccccc2F)ncc1Cl | n | x | x | x
N#CC1(NC(=O)COC(=O)c2cccc(-n3cnnn3)c2)CCCCC1 | n | n | x | x
COc1ccc(S(=O)(=O)N2CCC(C(=O)NCc3ccncc3)CC2)cc1C | n | x | x | x
CCOC(=O)c1c(C)oc2ccc(O)c(CN(C)C)c12 | n | n | x | x
SMILES | KCNQ2 inh | KCNQ2 enhance | Kir21 confirm | HEK293 ctr | others
CCCCCCOC1(c2ccccc2)OC(=O)c2ccccc21 (stereo not drawn) | n | x | x | x
COc1cccc(Oc2nnnn2-c2ccccc2)c1 | n | x | x | x
COc1ccc(C)cc1NS(=O)(=O)c1ccc2c(c1)N(C)CCO2 | n | x | x | x
O=C(Cc1cccc(C(F)(F)F)c1)Nc1ccccc1 | n | 9 | n | n | CHO-K1 ctr=35;KCNQ1 pot spec=59;KCNQ2 pot conf=13;Kir2-1 sel=n;KCNQ2 W236L pot=n
CN(C)c1nc(SCC(=O)Nc2ccc(Cl)c(Cl)c2)nc(N2CCOCC2)n1 | n | n | x | x
COc1ccc(NC2CCCN(C(=O)CSc3ccccn3)C2)cc1OC (stereo not drawn) | n | n | x | x
COc1ccc(S(=O)(=O)N2CCCCC2)cc1C(=O)N1CCCCCC1 | n | n | x | x
Cc1ccc(N2CC(C(=O)Nc3nnc(SCCN4CCOCC4)s3)CC2=O)cc1C (stereo not drawn) | n | n | x | x
COc1cc(C(=O)NC(=S)Nc2ccccc2N2CCOCC2)cc(OC)c1OC | n | x | x | x
CCOC(=O)c1nn(-c2ccc(C)c(C)c2)c(=O)c(C#N)c1C | n | x | x | x
CN(C(=O)c1cccc(COc2ccc(Cl)cc2Cl)c1)c1ccccc1 | n | x | n | n
CCO[C@@H]1OC(C(=O)N2CCOCC2)=C[C@H](C(C)(C)C)[C@H]1CCCO | n | n | x | x
CC(C)(C)c1ccc(C(=O)CC(=O)c2cc(Cl)ccc2O)cc1 | n | n | x | x
O=C(O)Cc1cc(I)c(Oc2ccc(O)c(I)c2)c(I)c1 | n | 9.9 | n | n | CHO-K1 ctr=1.9;KCNQ1 pot spec=19;KCNQ2 pot conf=112;Kir2-1 sel=n;KCNQ2 W236L pot=n
O=C(COn1nnc2ccc(Cl)cc21)Nc1ccc(F)cc1 | n | x | x | x
Cc1cc(C)n2nc(CNS(=O)(=O)c3ccc(CC(C)C)cc3)nc2n1 | n | x | x | x
CCCc1nnc(NC(=O)c2nc(S(=O)(=O)Cc3cccc(C)c3)ncc2Cl)s1 | n | 15 | x | x | CHO-K1 ctr=n;KCNQ1 pot spec=n;KCNQ2 pot conf=99;Kir2-1 sel=n;KCNQ2 W236L pot=34%
CCN1CCc2nc3sc(C(=O)N4CCc5ccccc5C4)c(N)c3cc2C1 | n | x | x | x
O=C(COc1ccc(Br)cc1)NC1CC1 | n | n | x | x
CCOC(=O)C1=C[C@]2(CC)CCCN3CCc4c(n1c1ccccc41)[C@@H]32 | n | 10.1 | x | x | CHO-K1 ctr=n;KCNQ1 pot spec=60.7;KCNQ2 pot conf=39.1;Kir2-1 sel=n;KCNQ2 W236L pot=n
Cc1ccc(-c2cc(Cc3ccccn3)c(=O)[nH]n2)cc1 | n | n | x | x
O=C(NC(=S)Nc1cccc2cc(O)ccc12)c1ccccc1Br | n | x | x | x
CCCCN(CCCC)c1nc(OC)nc(-n2nnc(C(C)=O)c2C)n1 | n | 8 | n | n | CHO-K1 ctr=n;KCNQ1 pot spec=n;KCNQ2 pot conf=n;Kir2-1 sel=n;KCNQ2 W236L pot=n
CCCn1c(NCc2ccc3c(c2)OCO3)nc2ccccc21 | n | x | x | x
Cn1c(CNc2nc3ccccc3n2C)nc2ccccc21 | n | x | x | x
SMILES | KCNQ2 inh | KCNQ2 enhance | Kir21 confirm | HEK293 ctr | others
O=c1[nH]c(-c2ccccc2)cs1 | n | n | x | x
N=C1S/C(=C\c2ccc(-c3cccc(Cl)c3)o2)C(=O)N1c1nccs1 | n | 6.5 | n | n | CHO-K1 ctr=n;KCNQ1 pot spec=n;KCNQ2 pot conf=6.8;Kir2-1 sel=n;KCNQ2 W236L pot=n
O=[N+]([O-])c1ccc(C[n+]2cccc3c4ccccc4ccc32)cc1 | n | n | x | x
O=C(CNc1cccc(S(=O)(=O)N2CCCC2)c1)Nc1ccc(F)c(F)c1 | n | n | x | x
CCCOc1cccc(-c2cc(-c3n[nH]c(=S)n3CC)c3ccccc3n2)c1 | n | 26 | n | n | CHO-K1 ctr=115;KCNQ1 pot spec=n;KCNQ2 pot conf=n;Kir2-1 sel=n
CCOc1cccc(NC(=O)C2CC(=O)N(C)C(=Nc3ccccc3)S2)c1 (stereo not drawn) | n | n | x | x
C/C(=N\O)C(=O)C(CN1CCCCC1)CN1CCCCC1 | n | 6 | n | n | CHO-K1 ctr=n;KCNQ1 pot spec=35;KCNQ2 pot conf=n;Kir2-1 sel=n
